From PubChem
Only some compounds are listed: those with a hit (about 19% of all), similar ones and a draw of the others.
DT40 TDP1 CPT: DT40-hTDP1 cell growth loss with CPT. 420,000 compounds, 12% hits. Potency, µM (series often up to 46.2 µM), actives largely listed as inhibitors. chicken DT40 Tdp1-/-;hTDP1 cells + 20 nM CPT, ATP luminescence, 48 h; further: nearly all actives have a fitted effect of over 55% in size
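Cell growth measured by CellTiter-Glo luminescence after a minimum 48 h, 37 C compound exposure with 20 nM CPT in Tdp1-knockout DT40 cells stably expressing hTDP1, seeded 400/well; qHTS titration format.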
IL-1B inflam inh: inflammasome signaling inhibition, IL-1 beta readout; 360,000 compounds, 4.7% hits; THP-1 LPS/ATP IL-1B secretion, AlphaLISA, 16 h; active compounds read low; activity change, % at 57.5 µM; in the data active means activity change below about -50%; inconclusive means mostly about -30% to -49%
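Secreted IL-1B measured by AlphaLISA bead assay after 16 h compound exposure of THP-1 cells; compounds (final up to 57.5 uM) added 1 h before LPS (250 ng/mL) and ATP (1.25 mM) stimulation; lower signal means less secretion.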
MCF10A rereplic: inducers of DNA re-replication in MCF 10A breast cells | MCF 10A DNA re-replication, Hoechst nuclear intensity, 48 h | Potency, µM (series often up to 46.1 µM), most hits filed as activators | 350,000 compounds, 2.9% hits | AID 624296; further: nearly all actives have a fitted effect of over 50% in size
TDP1 cell noCPT: qHTS for Inhibitors of human tyrosyl-DNA phosphodiesterase 1 (TDP1): qHTS in cells in absence of CPT. Potency, µM (highest dose often 46.2 µM), hits mostly inhibitors. 420,000 compounds, 15% hits. AID 686978, 2013. DT40 Tdp1-/- hTDP1 cells, no CPT, ATP luminescence, 48 h; further: nearly all actives have a fitted effect of over 55% in size
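Cells were dispensed at 400 per well, compounds added by pin tool, plates incubated ≥48 hr at 37 °C, then CellTiter-Glo added for 30 min at room temperature before luminescence reading. Line: DT40 Tdp1-/- complemented with hTDP1; camptothecin omitted.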
SW480 rereplic: inducers of DNA re-replication in SW480 colon cancer cells | SW480 DNA re-replication, Hoechst DNA content imaging, 48 h | Potency, µM (titrated, usually from 46.1 µM), hits mostly activators | 340,000 compounds, 1.8% hits | AID 624297; further: nearly all actives have a fitted effect of over 55% in size
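Per well, 250 cells were exposed to pinned compound for 48 hr. Nuclear DNA was visualised with Hoechst (40 min, 37 C) and total object intensity recorded by fluorescence scanning.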
BCR signal inh: blocks chronic active B-cell receptor signaling | ABC-DLBCL IkBa-CBG/CBR reporter, luminescence ratio, 4 h | 340,000 compounds, 0.05% hits | AID 493014 | Potency, µM (titrated, usually from 46.1 µM), actives largely listed as inhibitors; active means well fitted inhibition curve with a large enough effect in the signal ratio, with a control signal flat, not every such curve was filed as active; inconclusive means small, poorly fitted or top-dose-only effect, or effect the other way, or a change in a side signal; the % refers to the signal ratio
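Cell line TMD8 (human ABC DLBCL), stably expressing tet-inducible CBG68-IkBa fusion and CBR; IMDM/0.5% FBS; cpd up to 46 uM; dox induction, 4 h, 37C/5% CO2; dual luminescence; green/red ratio; MG132 control.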
Numbers stand for hits; i = inactive; ? = inconclusive; nt = not tested or not shown; ! = not active in a repeat; [ ] = remark or other dose. Unless noted, the call rests on the fitted dose curve; in most records, active means well fitted curve in the direction sought with a large enough effect; inconclusive means small, poorly fitted or top-dose-only effect, or another doubt; inactive means no such curve, though single readings can be large; an effect the other way counts as inactive or inconclusive.

SMILES	DT40 TDP1 CPT	IL-1B inflam inh	MCF10A rereplic	TDP1 cell noCPT	SW480 rereplic	BCR signal inh
O=C(O)C1=C(CSc2nnnn2CS(=O)(=O)O)CS[C@@H]2[C@H](NC(=O)[C@H](O)c3ccccc3)C(=O)N12	i	nt	i	i	i	nt
CCOC(=O)c1noc2ncnc(Nc3ccc(F)cc3F)c12	i	nt	nt	i	nt	nt
CN(C)CCc1cc2c(c3c1ccc1ccccc13)OCO2	20.6µM!	-95.9	?	20.6µM!	?	?
Cc1nc2c3cc(F)ccc3n(Cc3ccc(F)cc3)c2s1	?	i	?	8.2µM	?	i
CON(C)C(=O)CCC1CCCN1C(=O)OC(C)(C)C (stereo unspecified)	i	i	i	i	i	i
COc1ccc(-c2cn3c(n2)sc2cc(C(=O)NCc4ccccc4OC)ccc23)cc1	i	nt	nt	?	nt	nt
COc1ccc(/C=C/C(=O)c2ccc(O)cc2)cc1CN1CCOCC1	?	-133	?	29µM	?	?
COc1ccc(CCN=c2c([N+](=O)[O-])nn(-c3cccc(C)c3)n2O)cc1OC	10µM	i	i	?	i	i
CC(=O)N/C(=N\c1nc(C)cc(C)n1)Nc1ccc2ccccc2c1	?	i	i	?	i	?
CCOC(=O)c1cc(C#N)c(N2CCOCC2)nc1-c1ccccc1	i	i	i[9.22 µM]	?	?	i
Cc1cc2nc(CCN(C(=S)NCC(C)C)C3CCCC3)[nH]c2cc1C	?	-66	i	23µM	i	i
COc1ccccc1CN1CCN(C(=O)c2cccc3ccccc23)CC1	i	i	i	?	i	nt
CCCn1c2ccccc2c2cnn(CC(=O)N(Cc3ccccc3)C(C)C)c(=O)c21	23µM	nt	nt	18µM	nt	nt
O=C(NCCN1CCN(Cc2ccc([N+](=O)[O-])cc2)CC1)C(=O)Nc1ccccc1	i	i	i	i	i	?
COc1ccc2c(c1)CCc1c(C(=O)N(C)c3ccccc3)noc1-2	i	i	i	i	i	i
CCCn1c(=O)c(C(=O)Nc2ncccc2O)c(O)c2ccccc21	i	i	i	i	i	i
CCN(Cc1ccccc1)C(=O)c1cc2ccc3cccnc3c2[nH]1	?	nt	nt	18µM	nt	nt
COc1cccc(CNS(=O)(=O)c2c(C(=O)N3CCC(C)CC3)c(C)n(C)c2C)c1	i	nt	nt	i	nt	nt
COc1ccc(N(CC(=O)N/N=C/c2ccc(OC)cc2OC)S(=O)(=O)c2ccccc2)cc1	i	i	i	i	i	i
CC1CCCCN1S(=O)(=O)c1ccc(N(C(=O)c2cnccn2)C(C(=O)NC2CCCC2)c2cccs2)cc1 (stereo unspecified)	?	i	i	20.6µM	i	i
CCn1cc(C(=O)NCCc2ccccc2)c(=O)c2cc(S(=O)(=O)N3CCc4ccccc4C3)ccc21	?	nt	nt	21µM	nt	nt
Cc1nn(-c2ccccc2)c(Cl)c1C(=O)N1CCN(c2ncnc3c2cnn3-c2ccccc2)CC1	3.3µM	-74	?	4.1µM	?	i
CCCOC(c1ccccc1)(c1ccc(C(F)(F)F)cc1)C(Oc1nc(C)cc(C)n1)C(=O)O (stereo unspecified)	18µM	i	i	21µM	i	?
CCN(CC)C(=O)c1sc2c(c1C)c(=O)n(-c1ccccc1)c(=O)n2CC(=O)Nc1ccc(C)cc1C	?	nt	nt	i	nt	?
COc1ccc(S(=O)(=O)c2cn(Cc3ccccc3)c3cc(F)c(F)cc3c2=O)cc1	15µM	nt	nt	?	nt	nt
SMILES	DT40 TDP1 CPT	IL-1B inflam inh	MCF10A rereplic	TDP1 cell noCPT	SW480 rereplic	BCR signal inh
CCc1ccc(Nc2ncc3c(n2)CC(C)CC3=O)cc1 (stereo unspecified)	i	i	i	i	i	i
Cc1cc2nc(C3CCCCC3)c(CC(C)(C)C)n2c(C)c1Br	?	i	nt	?	nt	nt
O=C(O)c1cccc(-c2csc(C(O)c3cccc(Cl)c3)n2)c1 (stereo unspecified)	i	i	nt	i	nt	nt
O=S(=O)(NCc1nc(N2CCCC2)c2cc(Cl)ccc2n1)c1ccccc1OC(F)(F)F	i[9.04 µM]	nt	nt	i	nt	nt
COc1cc2c(cc1OC)C(c1cccs1)CC(=O)N2 (stereo unspecified)	i	i	i	i	i	nt
CCOc1ccc(/C=C/C(=O)c2ccccc2)cc1OC	?	-102.6	?	?	?	?
COc1cc(NC2c3ccccc3C(=O)N2Cc2ccccc2)cc(OC)c1OC (stereo unspecified)	?	i	i	?	i	i
CC1CCCCN1S(=O)(=O)c1cc2c(=O)nc3ccccn3c2cc1Cl (stereo unspecified)	i	nt	nt	i	nt	i
NC(=O)c1nc(Nc2ccccc2)sc1NC(=O)c1ccccc1Br	?	nt	nt	21µM	nt	nt
COc1ccccc1-c1ccnc2c(-c3ccc(Br)cc3)c(C)nn12	i	nt	nt	i	nt	nt
CC1CCc2c(sc3nc(SCC(=O)NCc4ccco4)nc(N)c23)C1 (stereo unspecified)	18µM	i	?	13µM	i	?
c1ccc2sc(Sc3ncnc4sccc34)nc2c1	5.8µM	-79	21µM	2.9µM	?	?
c1ccc(-c2c[nH]c3[n+]2CCCCC3)cc1	i	i	i	9.2µM	i	i
O=C(NCc1ccccc1)c1ccc(S(=O)(=O)NCc2ccco2)cc1	i	i	i	i	i	i
COc1cc(/C=c2\sc3nc(-c4ccncc4)nn3c2=O)ccc1OC(C)=O	nt	nt	nt	nt	nt	i
Cc1ccccc1OCCC(=O)OCC(=O)NNC(=O)c1cccs1	i	i	i	i	i	i
COc1ccccc1NC(=S)NC1CCC(CC2CCC(NC(=S)Nc3ccccc3OC)CC2)CC1 (stereo unspecified)	10µM	i	?	13µM	i	i
O=C(NS(=O)(=O)Nc1ccccc1)C1=C(N2CCCC2)COC1=O	i	i	i	i	i	i
CCOC(=O)c1cccc(NC(=O)C2CCCN(S(=O)(=O)c3c(C)nn(C)c3C)C2)c1 (stereo unspecified)	20.6µM	i	i	?	i	i
CC1(C)CC(=O)C=C(NNC(=O)c2ccccc2)C1	i	i	i	i	i	?
CCN(C(=O)COC(=O)c1ccc2ccccc2n1)c1c(N)n(Cc2ccccc2)c(=O)[nH]c1=O	i	i	i	i	i	i
COc1cc(OC)cc(-c2nc3nc(C)c(CCC(=O)Nc4cc(F)ccc4F)c(C)n3n2)c1	?	nt	nt	8.2µM	nt	nt
CC(C)(C)C(=O)N1CCN(c2ccc3c(c2)C2CC3CCN2C(=O)OCc2ccccc2)CC1 (stereo unspecified)	?	i	nt	?	nt	nt
Cc1cc2nc(-c3nnnn3Cc3ccccc3)c(=O)[nH]c2cc1C	?	i	nt	16.4µM	nt	nt
